# Results from PubChem BioAssay AID1053118 (Broad Institute, 2014).
# Potency and affinity values are given separately. Active and inactive are the calls of the source.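 The calls were made as follows: active = fitted half-maximal concentration for ATP signal loss at most twice the top valid dose; inconclusive = flat curve between -70 and -30%, or an invalid fit; inactive = flat within ±30%, wrong direction, or potency past limit.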
# Assay: HepG2 cell cytotoxicity, dose response, cytotoxicity control, cherry-picks, set 5 (AID 1053118)
# Details: HepG2 viability, ATP luminescence, 72 h; series mostly up to 26 µM
structure (smiles),measurement,value
C=C1C(=O)O[C@@H]2C[C@@H](C)[C@@H]3C=CC(=O)[C@@]3(C)[C@@H](O)[C@H]12,outcome,inactive
